According to PubChem BioAssay:
Entries with a potency or affinity are not part of this list. Calls of active or inactive are those of the source.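 How the source made its calls, unless noted: active means fitted dose curve reaches 40% lysis signal rise at or below the highest valid concentration tested for that sample; inconclusive means flat fit between 30% and 70%, or poor curve fit; inactive means signal falls, stays flat within 30%, or no crossing.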

Experiments:
[1] = C. neoformans lysis by adenylate kinase leakage – AK release luminescence, cherry-picks, dose response (AID 687000);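 further: luminescent detection of adenylate kinase leaking from lysed yeast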
[2] = viability loss in HepG2 hepatoma cells – cell-based, cherry-picks, set 2, cytotoxicity control, dose response (AID 687002;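 active means a dose-response fit showing signal loss, with half-maximal concentration no higher than twice the top tested dose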)
[3] = viability loss in HeLa cells – cell-based, ATP luminescence, cherry-pick samples, cytotoxicity control, dose response (AID 687004;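 active means a fitted half-maximal concentration no higher than twice the top valid tested dose, with signal falling as cells die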)

Measured: outcome

CCNC(=O)C[C@H]1CC[C@@H](NC(=O)NC2CCCCC2)[C@H](CO)O1
inactive: [1] | [2] | [3]

CC(C)COc1ccc(CNC(=S)NCc2ccccc2)cc1
inactive: [1] | [2] | [3]

COc1ccc(CN(C)C[C@@H]2Oc3ccc(NS(C)(=O)=O)cc3CC(=O)N([C@H](C)CO)C[C@H]2C)cc1
inactive: [1] | [2] | [3]

CC(C)NC(=O)Nc1ccc2c(c1)C(=O)N([C@@H](C)CO)C[C@@H](C)[C@@H](CN(C)C(=O)NC1CCCCC1)OCCCC[C@H](C)O2
inactive: [1] | [2] | [3]

Cc1cc(C)c(NC(=O)CN(C2CCCCC2)C2CCCCC2)c(C)c1
inactive: [1] | [2] | [3]

CCOC(=O)CNC(=O)CSc1ncnc2c1cnn2-c1ccccc1
inactive: [1] | [2] | [3]

C[C@H](CO)N1C[C@H](C)[C@@H](CN(C)Cc2ccc(Oc3ccccc3)cc2)Oc2ccc(NC(=O)Nc3ccc4c(c3)OCO4)cc2C1=O
inactive: [1] | [2] | [3]

C[C@H]1CN([C@@H](C)CO)C(=O)Cc2cc(NS(=O)(=O)c3cn(C)cn3)ccc2O[C@@H]1CN(C)Cc1ccc(Oc2ccccc2)cc1
inactive: [1] | [2] | [3]

CC(=O)N1[C@H](CO)[C@H](c2ccc(-c3ccccc3)cc2)[C@@H]1CNC(=O)C1CC1
inactive: [1] | [2] | [3]

CC(NC1CCCC1)C(=O)Nc1ccccc1-c1ccccc1 (stereo not given)
inactive: [1] | [2] | [3]

Cc1ccccc1OCC(=O)NCc1ccccc1
inactive: [1] | [2] | [3]

CCOc1cc(CNC)ccc1OCC(=O)NC(C)(C)C
inactive: [1] | [2] | [3]

c1ccc(-n2ncc3c(NCc4ccc5c(c4)OCO5)ncnc32)cc1
inactive: [1] | [2] | [3]

CNC(=O)CN(c1ccc(OC)cc1)S(=O)(=O)c1ccc(F)cc1
inactive: [1] | [2] | [3]

O=C(COc1ccccc1)NCc1ccc2c(c1)OCO2
inactive: [1] | [2] | [3]

O=C(NC(=S)Nc1ccccc1N1CCOCC1)c1ccccc1F
inactive: [1] | [2] | [3]

C[C@H]1CN([C@@H](C)CO)C(=O)CCCn2cc(nn2)CO[C@@H]1CN(C)Cc1ccc(C(F)(F)F)cc1
inactive: [1] | [2] | [3]

CCOC(=O)CNC(=O)CSc1ncnc2c1cnn2-c1ccc(Cl)cc1
inactive: [1] | [2] | [3]

Cc1ccccc1-n1ncc2c(SCC(=O)NCc3cccs3)ncnc21
inactive: [1] | [2] | [3]

CCC(=O)N1[C@H](CO)[C@@H](c2ccc(-c3cccnc3)cc2)[C@@H]1CN(C)C(C)=O
inactive: [1] | [2] | [3]

COc1ccc(NC(=O)c2cn(C)c(=O)c3cc(OC)c(OC)cc23)c(OC)c1
inactive: [1] | [2] | [3]

O=C(NC(=S)Nc1ccc(N2CCOCC2)cc1)c1cccc([N+](=O)[O-])c1
inactive: [1] | [2] | [3]

O=C1CCC(C(=O)Nc2cccc3ccccc23)N1 (stereo not given)
inactive: [1] | [2] | [3]

CCCC[C@@H]1CNC(=S)N1CCc1cccc(F)c1
inactive: [1] | [2] | [3]

COC(=O)C1=C(C)N(C)C(=S)N(C)C1c1ccc(OC)cc1 (stereo not given)
inactive: [1] | [2] | [3]

Cc1noc(C)c1NC(=O)N(C)C[C@H]1OCCCC[C@@H](C)Oc2ccc(NC(=O)NC(C)C)cc2C(=O)N([C@H](C)CO)C[C@H]1C
inactive: [1] | [2] | [3]

O=C(C[C@@H]1CC[C@@H]2[C@H](COC[C@@H](O)CN2C(=O)Nc2ccc(Cl)cc2)O1)NC1Cc2ccccc2C1
inactive: [1] | [2] | [3]

Cc1ccc(OCC(=O)NC(C)c2ccccc2)cc1 (stereo not given)
inactive: [1] | [2] | [3]

O=C(NC(=S)Nc1ccccc1N1CCOCC1)c1ccc([N+](=O)[O-])cc1
inactive: [1] | [2] | [3]

C[C@@H]1CN([C@@H](C)CO)C(=O)c2cc(-c3cncnc3)cnc2O[C@H]1CN(C)C(=O)CN1CCOCC1
inactive: [1] | [2] | [3]

CO[C@@H]1CN(C)C(=O)c2ccc(NS(=O)(=O)c3ccc(Oc4ccccc4)cc3)cc2OC[C@H](C)NC[C@H]1C
inactive: [1] | [2] | [3]

CCCn1c(=S)[nH]c2cc(Cl)ccc21
inactive: [1] | [2] | [3]

C[C@@H]1CN([C@@H](C)CO)C(=O)c2cc(NC(=O)C3CC3)ccc2O[C@H]1CN(C)Cc1ccc2c(c1)OCO2
inactive: [1] | [2] | [3]

Cc1ccc(C2CCN(C(=S)NC3CCCCC3)C2)cc1 (stereo not given)
inactive: [1] | [2] | [3]

O=C(NC[C@@H]1[C@@H](c2ccccc2)[C@H](CO)N1C(=O)C1CCC1)NC1CCCC1
inactive: [1] | [2] | [3]

CCC(=O)Nc1ccc2c(c1)C(=O)N(C)C[C@H](OC)[C@@H](C)CN[C@H](C)CO2
inactive: [1] | [2] | [3]

CN1C[C@@H]2C(c3ccc(C(F)(F)F)cc3)C3(c4ccccc4)CC2(C3)[C@H]1c1ccccc1 (stereo not given in full)
inactive: [1] | [2] | [3]

O=C(CN(c1ccccc1)S(=O)(=O)c1ccccc1)Nc1ccc(F)cc1
inactive: [1] | [2] | [3]

O=c1nc(-c2ccccc2)c2ccccc2[nH]1
inactive: [1] | [2] | [3]

C[C@H](CO)N1C[C@H](C)[C@H](CN(C)Cc2ccc(Cl)c(Cl)c2)Oc2c(NC(=O)Nc3ccccc3)cccc2C1=O
inactive: [1] | [2] | [3]

Cc1cc(C)c(NC(=O)CN2CCN3CCCC3C2)c(C)c1 (stereo not given)
inactive: [1] | [2] | [3]

CC(=O)c1ccc(OCC(=O)NCc2ccc(F)cc2)cc1
inactive: [1] | [2] | [3]

Cc1ccccc1NC(=O)C(NC1CCCCC1)C(C)C (stereo not given)
inactive: [1] | [2] | [3]

Fc1ccccc1CNC(=S)NCc1ccc(Cl)cc1
inactive: [1] | [2] | [3]

Cc1cc(C)cc(OCC(=O)NC(C)c2ccccc2)c1 (stereo not given)
inactive: [1] | [2] | [3]

CCN(CC)C(=O)CSc1ncnc2c1cnn2-c1ccccc1
inactive: [1] | [2] | [3]

COc1ccc(C#Cc2ccc3c(c2)O[C@H](CN(C)C(C)=O)[C@@H](C)CN([C@@H](C)CO)S3(=O)=O)cc1
inactive: [1] | [2] | [3]

C[C@H](CO)N1C[C@H](C)[C@H](CN(C)S(=O)(=O)c2cn(C)cn2)Oc2ncc(/C=C/c3ccccc3)cc2C1=O
inactive: [1] | [2] | [3]

CCCN1C(=O)C(O)(C2CC(=O)CC(C)(C)O2)c2ccccc21 (stereo not given)
inactive: [1] | [2] | [3]

CC(NC(=O)COc1ccccc1-c1ccccc1)c1ccccc1 (stereo not given)
inactive: [1] | [2] | [3]
